This note sets out measurements from article PMC4242493, “Sequence specificity incompletely defines the genome-wide occupancy of Myc”.

The full ranking holds about 33,000 sequences; the median of “normalized occupancy” is about 0.075, and the highest 2% start at about 0.095. The full list was thinned out, with the highest values kept by preference.

Chain of MaxL homodimer (P61244 whole entry): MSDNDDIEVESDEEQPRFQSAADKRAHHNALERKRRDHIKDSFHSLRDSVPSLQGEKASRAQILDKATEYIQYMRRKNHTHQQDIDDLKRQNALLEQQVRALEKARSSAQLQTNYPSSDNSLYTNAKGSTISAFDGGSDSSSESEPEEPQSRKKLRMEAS

The assay addresses MaxL homodimer (Homo sapiens, UniProt P61244 1-160). Briefly: universal protein-binding microarray (PBM); PBS-based mixture, 10 nM His-tagged protein dimer, 2% milk, 200 ng/uL BSA, 50 ng/uL salmon testes DNA, 0.02% TX-100; detection with Alexa 488 anti-His antibody;; high values mean tight binding. The conditions noted are these: protein: recombinant; tags: C-terminal His-tag (pET21a); chain copies: 2; dsDNA, one strand shown. The procedure, abridged: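 Binding occupancy is a fluorescence intensity normalised to the intensity of the highest-ranked sequence word. Those intensities came from 8-mers on Agilent 4 x 44 K 'all 10-mer' universal arrays incubated with 10 nM His-tagged protein dimer. Bound protein was detected with 10 ng/μL fluorophore-conjugated anti-His antibody before scanning on a GenePix 4400A.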
For GAATCCTA, the binding signal came out at 0.0741 normalized occupancy.
The figure for GGATGTGA is 0.0786 normalized occupancy; for CATGTGAC it is 0.168 normalized occupancy.
For the sequence CACGTGTC, the binding signal was determined as 0.574 normalized occupancy.
Turning to AGACATTG, the binding signal came out at 0.0768 normalized occupancy.
Then ACGCGTGG, with 0.139 normalized occupancy; and ACGGCGTG, with 0.0958 normalized occupancy; and CGGGTGGC, with 0.0775 normalized occupancy.
The figure for AAAGTGGA is 0.0743 normalized occupancy; for GTAGTAAA it is 0.0757 normalized occupancy.
On to ACATGGCC, for which the binding signal turned out to be 0.0878 normalized occupancy.
For CATGACCA, the binding signal was 0.0957 normalized occupancy.
For AGAATGGC, the binding signal is 0.0756 normalized occupancy.
Turning to ACCACGAA, the binding signal was 0.0771 normalized occupancy.
For GCGTGTCA, the binding signal amounted to 0.0867 normalized occupancy.
Turning to AGGTGCAT, the binding signal is 0.0863 normalized occupancy.
As to GATCATCC, the binding signal was 0.0784 normalized occupancy.
For the sequence CGACATGA, the binding signal turned out to be 0.0858 normalized occupancy.
Consider GACATGGC, for which the binding signal stood at 0.0801 normalized occupancy.
Consider CCCATGCA, for which the binding signal is 0.0973 normalized occupancy.
Take AACGTGTG: the binding signal worked out at 0.108 normalized occupancy.
In the case of GGTGGTAA, the binding signal was found to be 0.0793 normalized occupancy.
As for AGGCATGA, the binding signal is 0.091 normalized occupancy.
Take AATGTATC: the binding signal was 0.0876 normalized occupancy.
CAGGTCAG: the binding signal was 0.0752 normalized occupancy.
Turning to CACGCGGA, the binding signal is 0.15 normalized occupancy.
Take AATGCGGA: the binding signal was determined as 0.0802 normalized occupancy.
For ATGGCTGC, the binding signal was determined as 0.0809 normalized occupancy.
Turning to AATGCTAG, the binding signal is 0.079 normalized occupancy.
With CTACGTGA, the binding signal was determined as 0.0799 normalized occupancy.
With CTAAGAAA, the binding signal was determined as 0.0728 normalized occupancy.
Turning to CTACCACA, the binding signal came out at 0.0867 normalized occupancy.
Then ATTCATGC, with 0.0905 normalized occupancy; and CATGCTGA, with 0.112 normalized occupancy.
As for TTCAAGAA, the binding signal was 0.0738 normalized occupancy.
Then GTAGTCCA, with 0.0722 normalized occupancy; and AATCACGA, with 0.0856 normalized occupancy.
The figure for CATGTTTC is 0.0831 normalized occupancy; for AGCATATA it is 0.0807 normalized occupancy.
On to GCACGTAC, for which the binding signal came out at 0.0883 normalized occupancy.
With ACGCCACT, the binding signal stood at 0.0784 normalized occupancy.
Then CAGCATCG, with 0.0732 normalized occupancy; and CCGATAAA, with 0.0723 normalized occupancy.
With CAAGGGGC, the binding signal amounted to 0.0772 normalized occupancy.
As for AGCGTGCA, the binding signal worked out at 0.108 normalized occupancy.
For the sequence AATGTACA, the binding signal stood at 0.0818 normalized occupancy.
On to ATTCCACA, for which the binding signal was determined as 0.0794 normalized occupancy.
On to TGAGATAA, for which the binding signal is 0.0797 normalized occupancy.
In the case of ATACGTGA, the binding signal was 0.081 normalized occupancy.
As for CACCCACA, the binding signal amounted to 0.0789 normalized occupancy.
As to GACATGAA, the binding signal came to 0.0775 normalized occupancy.
On to ACACGATG, for which the binding signal was 0.0969 normalized occupancy.
Consider ACCATGCA, for which the binding signal was found to be 0.0972 normalized occupancy.
CGACAGCA: the binding signal was found to be 0.0797 normalized occupancy.
Take GCATACCA: the binding signal came to 0.0835 normalized occupancy.
Regarding AATGTGTG, the binding signal turned out to be 0.0963 normalized occupancy.
Take GACACTTA: the binding signal was 0.0771 normalized occupancy.
In the case of ACGTGGGG, the binding signal was 0.0991 normalized occupancy.
The figure for ACGCACAA is 0.0775 normalized occupancy; for AGATGCAC it is 0.0867 normalized occupancy; for AGGTGGTC it is 0.0855 normalized occupancy.
Turning to TATATGCA, the binding signal was 0.0896 normalized occupancy.
The figure for TATGCGGA is 0.0786 normalized occupancy.
Then CGTGTTCA, with 0.1 normalized occupancy; and GTCGTGGA, with 0.0856 normalized occupancy; and ATGGAGAA, with 0.0775 normalized occupancy.
Turning to CTATGCAC, the binding signal turned out to be 0.0874 normalized occupancy.
Regarding ACGCGCCC, the binding signal was 0.0753 normalized occupancy.
With GGAGCCAA, the binding signal stood at 0.0767 normalized occupancy.
Then TACATGGA, with 0.0848 normalized occupancy; and GCGTGCAA, with 0.0963 normalized occupancy.
Then GCACGAAA, with 0.078 normalized occupancy; and AATGCATA, with 0.0839 normalized occupancy.
As for ATAGCGCC, the binding signal turned out to be 0.0747 normalized occupancy.
For the sequence AACAAACC, the binding signal was 0.074 normalized occupancy.
For the sequence AGAGTGGG, the binding signal was 0.0749 normalized occupancy.
As to AAATATAC, the binding signal turned out to be 0.0881 normalized occupancy.
The figure for CCGCACGG is 0.0742 normalized occupancy; for TATGCACA it is 0.0883 normalized occupancy.
For the sequence GGGACCAC, the binding signal turned out to be 0.078 normalized occupancy.
CTCATGAA: the binding signal is 0.0856 normalized occupancy.
For the sequence ACTATGCG, the binding signal came out at 0.0817 normalized occupancy.
As to CCATGACC, the binding signal was found to be 0.0831 normalized occupancy.
CCGTGGCG: the binding signal was 0.0765 normalized occupancy.
Then CGTGGGAA, with 0.089 normalized occupancy; and CCATATGG, with 0.123 normalized occupancy; and CAATGTGG, with 0.097 normalized occupancy.
GCGACTCA: the binding signal is 0.0767 normalized occupancy.
As to CATCACGG, the binding signal was 0.0829 normalized occupancy.
Regarding GCACGAGC, the binding signal was 0.085 normalized occupancy.
AGGGTCAC: the binding signal came out at 0.0776 normalized occupancy.
As to CCTTTGTA, the binding signal worked out at 0.0734 normalized occupancy.
For the sequence AACCACCA, the binding signal stood at 0.0807 normalized occupancy.
The figure for ACATGTGG is 0.209 normalized occupancy.
Regarding ACCACGGA, the binding signal was 0.0736 normalized occupancy.
The figure for ACAGGTGA is 0.084 normalized occupancy; for CTCCCGCC it is 0.0726 normalized occupancy; for CACGTTAG it is 0.105 normalized occupancy.
The figure for ATCGCAAT is 0.0728 normalized occupancy; for CCACGCTC it is 0.0965 normalized occupancy; for CGCATGCG it is 0.133 normalized occupancy.
As to CAAGCGAA, the binding signal is 0.0755 normalized occupancy.
The figure for GTATATCA is 0.0787 normalized occupancy.
Regarding CCACGGAC, the binding signal stood at 0.0742 normalized occupancy.
On to AGCTGTTA, for which the binding signal was found to be 0.0759 normalized occupancy.
Then GGAGAAGA, with 0.0765 normalized occupancy; and CCGTGCAC, with 0.0816 normalized occupancy; and TTACTAAA, with 0.0728 normalized occupancy.
Take CACCTGAC: the binding signal came to 0.0973 normalized occupancy.
GCACGCCC: the binding signal worked out at 0.0848 normalized occupancy.
With ACGTGCTG, the binding signal worked out at 0.0935 normalized occupancy.
Turning to ACTTGTAC, the binding signal stood at 0.0751 normalized occupancy.
The figure for AGCACGAT is 0.0857 normalized occupancy.
As to GAACGTGC, the binding signal was 0.0931 normalized occupancy.
With CTGCGGCA, the binding signal was 0.0732 normalized occupancy.
As to AATGTTTA, the binding signal was 0.0748 normalized occupancy.
Consider ACGACGTC, for which the binding signal was found to be 0.0746 normalized occupancy.
With TATAAGAA, the binding signal stood at 0.0821 normalized occupancy.
Take CTTAACCC: the binding signal amounted to 0.0738 normalized occupancy.
Then GGAGAGCA, with 0.0742 normalized occupancy.
Regarding ATGTGAGA, the binding signal was 0.0969 normalized occupancy.
Regarding AGTACACA, the binding signal is 0.0858 normalized occupancy.
For ACTAAGTC, the binding signal was found to be 0.0734 normalized occupancy.
Regarding CAACGTTC, the binding signal stood at 0.0755 normalized occupancy.
In the case of ATAATGTG, the binding signal turned out to be 0.095 normalized occupancy.
As for CACGCTTA, the binding signal came out at 0.103 normalized occupancy.
Then AGAGCGAG, with 0.0719 normalized occupancy; and AATGCTGC, with 0.0788 normalized occupancy; and GAGACATA, with 0.0802 normalized occupancy.
